These results are taken from PubChem BioAssay (Tox21).

“And” between values parts separate entries of the source, which are not always exact repeats. Identical values can stand only once. Results filed as inconclusive are left out. The source holds several records for some structures; these can differ, active in one and inactive in another. The source made the active and inactive calls. Unless noted, the call rests on the fitted dose curve; in most records, active means well fitted curve in the direction sought with a large enough effect in the repeat runs; inconclusive means weak or mixed curves; inactive means no such curve, though single readings can be large; an effect the other way counts as inactive or inconclusive.

A short description of experiment [1]: qHTS assay to identify small molecule agonists of the constitutive androstane receptor (CAR) signaling pathway - cell viability counter screen (AID 1224836). Further: nearly all actives have a fitted effect of over 45% in size. Further: potency means the concentration at half of the fitted maximal effect. A digest of the protocol:
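HepG2-CYP2B6-hCAR, 2500 cells/well, 4 h pre-incubation; cpd 15 conc + PK11195 0.75 uM final; 23 h, 37 C/5% CO2; CellTiter-Fluor, fluorescence.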

Experiment [2] concerns the target Nuclear receptor subfamily 1 group I member 3 (Homo sapiens) (UniProt Q14994). In words: qHTS assay to identify small molecule antagonists of the constitutive androstane receptor (CAR) signaling pathway (AID 1224838).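 Further: HepG2 cells stably expressing hCAR with CYP2B6 luciferase reporter stimulated by CITCO; nearly all actives have a fitted effect of over 40% in size.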 Further: potency means the concentration at half of the fitted maximal effect. A digest of the protocol:
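Human hepatoma HepG2 cells expressing hCAR and a CYP2B6 promoter (2.2 kb) luciferase construct; compound titration (15 points) with 50 nM CITCO final, 24 h at 37 C/5% CO2; luminescence via ONE-Glo after 30 min at room temperature.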

Experiment [3] can be described thus: qHTS assay to identify small molecule antagonists of the estrogen related receptor signaling pathway with the pleiotropic PPARgamma coactivator (PGC) from Tox21 10K library - cell viability counter screen (AID 1224840; active means well fitted cell-killing curve with a large enough effect in the repeat runs, not every such curve was filed as active; further: nearly all actives have a fitted effect of over 40% in size; further: potency means the concentration at half of the fitted maximal effect). A digest of the protocol:
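Seeded PGC/ERR cells (2,000/well, 6 h, 37 C/5% CO2) get compound by pin tool; 17.5 h incubation at 37 C; CellTiter-Fluor added, 30 min, fluorescence measured.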

For experiment [4], the target named is Thyrotropin receptor (Homo sapiens) (UniProt P16473). In words: qHTS assay to identify small molecule agonists of the thyroid stimulating hormone receptor (TSHR) signaling pathway (AID 1224843; calls by dose curve; further: nearly all actives have a fitted effect of over 45% in size; further: potency means the concentration at half of the fitted maximal effect; on activation: on the % scale 0 is the no-effect control and ±100 the full control effect). A digest of the protocol: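 Using 15 concentrations per compound in triplicate, cAMP production was monitored in TSHR-HEK293 cells after 30 min compound incubation at RT; HTRF reagents followed, with fluorescence intensity recorded after 1 h.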

Experiment [5] in a line: qHTS assay to identify small molecule agonists of H2AX (AID 1224845; active means well fitted activation curve with a large enough effect in the signal ratio in the repeat runs, not every such curve was filed as active; the % refers to the signal ratio; further: potency means the concentration at half of the fitted maximal effect). A digest of the protocol:
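Wild-type CHO-K1 cells plated overnight, then exposed 3 hr at 37C to compounds at 15 concentrations (0.76% DMSO). Lysed, then HTRF anti-pH2AX(S139)-cryptate/anti-H2AX-d2 detection after 24 hr at room temperature; emissions 665 and 620 nm.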

The nature of experiment [6]: qHTS assay to identify small molecule agonists of the hypoxia (HIF-1) signaling pathway (AID 1224846; active means well fitted activation curve with a large enough effect in the signal ratio in the repeat runs, not every such curve was filed as active; the % refers to the signal ratio; further: on the % scale 0 is the no-effect control and ±100 the full control effect). A digest of the protocol:
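Reporter induction in HRE-bla ME-180 cells is taken as agonism: cells sit 5 hrs after plating, receive compounds or DMSO only, incubate 17 hrs at 37C under 5% CO2, and are loaded with CCF4-AM for beta-lactamase FRET measurement.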

A short description of experiment [7]: qHTS assay to identify small molecule agonists of H2AX - cell viability counter screen (AID 1224847; calls by dose curve; further: nearly all actives have a fitted effect of over 30% in size; further: potency means the concentration at half of the fitted maximal effect). A digest of the protocol:
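Cells plated first: CHO-K1, 1000 per well in 10% FBS medium, incubated overnight at 37C. Then 15-point compound titration added (final DMSO 0.76%) for 3 hr. Finally CellTiter-Glo added and luminescence read.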

A short description of experiment [8]: qHTS RealTime-Glo MT Cell Viability Assay in HepG2 cells - 24 hour (AID 1224867). Further: nearly all actives have a fitted effect of over 50% in size. Further: potency means the concentration at half of the fitted maximal effect. The essentials:
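HepG2 cells (600/well) were dispensed with RealTime-Glo reagents, incubated 5 h at 37 °C, then treated with compounds in DMSO for up to 40 h. Nonlytic NanoLuc luminescence reflecting viable cells was read at each stated time point.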

Experiment [9] in a line: A CellTox Green Cytotoxicity Assay to monitor cytotoxicity in HEK293 cells - 0 hour (AID 1224869). Further: on the % scale 0 is the no-effect control and ±100 the full control effect; nearly all actives have a fitted effect of over 50% in size. The essentials:
(§1)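 Tox21 screen in HEK293: membrane-impermeant cyanine dye fluoresces on binding dead-cell DNA; compound pinned 5 h post-seeding, plates held at 37 C, signal read repeatedly through 40 h.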

A short description of experiment [10]: qHTS RealTime-Glo MT Cell Viability Assay in HepG2 cells - 40 hour (AID 1224870). Further: nearly all actives have a fitted effect of over 50% in size. Further: potency means the concentration at half of the fitted maximal effect. A digest of the protocol:
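HepG2 cells mixed with RealTime-Glo MT reagents (NanoLuc plus cell-permeant prosubstrate) were seeded at 600 cells/well, incubated 5 h at 37 C/5% CO2, then pinned with compounds in DMSO; nonlytic luminescence tracked viability during 40 h treatment.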

A short description of experiment [11]: A CellTox Green Cytotoxicity Assay to monitor cytotoxicity in HEK293 cells - 40 hour (AID 1224871). Further: nearly all actives have a fitted effect of over 45% in size. Further: potency means the concentration at half of the fitted maximal effect. A digest of the protocol:
as §1

The nature of experiment [12]: qHTS RealTime-Glo MT Cell Viability Assay in HEK293 cells - 16 hour (AID 1224872). Further: nearly all actives have a fitted effect of over 50% in size. Further: potency means the concentration at half of the fitted maximal effect. A digest of the protocol: (§2)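 HEK293 cells seeded with NanoLuc/prosubstrate reagent, rested 5 h at 37 C, then dosed and kept at 37 C up to 40 h. Nonlytic real-time luminescence from viable cells read at 0, 8, 16, 24, 32 and 40 h.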
Experiment [13] in a line: qHTS assay to identify small molecule agonists of the hypoxia (HIF-1) signaling pathway - cell viability counter screen (AID 1224844; calls by dose curve; further: nearly all actives have a fitted effect of over 50% in size; further: potency means the concentration at half of the fitted maximal effect). The essentials:
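HRE-bla ME-180; 0.5% dFBS; cpd 17 h, 37C, 5% CO2; CellTiter-Glo lum., 30 min RT, post-FRET read, same wells.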

A short description of experiment [14]: qHTS RealTime-Glo MT Cell Viability Assay in HEK293 cells - 32 hour (AID 1224868). Further: nearly all actives have a fitted effect of over 50% in size. Further: potency means the concentration at half of the fitted maximal effect. The essentials: as §2
Experiment [15] can be described thus: qHTS assay to identify small molecule antagonists of the constitutive androstane receptor (CAR) signaling pathway - cell viability counter screen (AID 1224837). Further: potency means the concentration at half of the fitted maximal effect; nearly all actives have a fitted effect of over 45% in size. A digest of the protocol: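 To flag cytotoxic false antagonists, HepG2 hCAR/CYP2B6-2.2kb cells were treated 23 hr with 15-concentration compound series and 50 nM CITCO at 37 C/5% CO2; CellTiter-Fluor fluorescence was the measured end point.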

Experiment [16] is described as follows: qHTS assay to identify small molecule antagonists of the estrogen related receptor signaling pathway with the pleiotropic PPARgamma coactivator (PGC) from Tox21 10K library (AID 1224841; call rule not given here; further: potency means the concentration at half of the fitted maximal effect). A digest of the protocol:
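Test chemicals dissolved in DMSO were applied to pre-incubated (6 h) PGC/ERR cells at 2,000 cells/well for an 18 h, 37 C treatment; reporter luminescence was then read using One-Glo.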

The nature of experiment [17]: qHTS assay to identify small molecule agonists of the estrogen related receptor signaling pathway with the pleiotropic PPARgamma coactivator (PGC) from Tox21 10K library (AID 1224842). Further: on the % scale 0 is the no-effect control and ±100 the full control effect; nearly all actives have a fitted effect of over 15% in size. A digest of the protocol: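 PGC/ERR reporter cells (NTP line) were seeded 2,000 per well, rested 6 h at 37 C/5% CO2, then pin-dosed with compounds in DMSO for 18 h at 37 C; luciferase read by One-Glo luminescence after 30 min at room temperature.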

Experiment [18] is described as follows: qHTS assay to identify small molecule antagonists of the estrogen related receptor (ERR) signaling pathway from Tox21 library (AID 1224848). Further: nearly all actives have a fitted effect of over 50% in size. Further: potency means the concentration at half of the fitted maximal effect. The essentials:
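Tox21 10K compounds in DMSO tested for ERR pathway antagonism in NTP's ERR cell line; 18 h, 37 C exposure; ONE-Glo luminescence.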

A short description of experiment [19]: qHTS assay to identify small molecule agonists of the estrogen related receptor (ERR) signaling pathway from Tox21 library (AID 1224849; calls by dose curve; further: on the % scale 0 is the no-effect control and ±100 the full control effect; nearly all actives have a fitted effect of over 15% in size). Conditions: ERR reporter cell line, ONE-Glo luciferase, 18 h. The essentials: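 Tox21 compounds tested for ERR agonism in an NTP reporter cell line: 18 h treatment at 37 C, then ONE-Glo luminescence.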

Chain of Thyrotropin receptor (Homo sapiens) (P16473 whole entry, looked up): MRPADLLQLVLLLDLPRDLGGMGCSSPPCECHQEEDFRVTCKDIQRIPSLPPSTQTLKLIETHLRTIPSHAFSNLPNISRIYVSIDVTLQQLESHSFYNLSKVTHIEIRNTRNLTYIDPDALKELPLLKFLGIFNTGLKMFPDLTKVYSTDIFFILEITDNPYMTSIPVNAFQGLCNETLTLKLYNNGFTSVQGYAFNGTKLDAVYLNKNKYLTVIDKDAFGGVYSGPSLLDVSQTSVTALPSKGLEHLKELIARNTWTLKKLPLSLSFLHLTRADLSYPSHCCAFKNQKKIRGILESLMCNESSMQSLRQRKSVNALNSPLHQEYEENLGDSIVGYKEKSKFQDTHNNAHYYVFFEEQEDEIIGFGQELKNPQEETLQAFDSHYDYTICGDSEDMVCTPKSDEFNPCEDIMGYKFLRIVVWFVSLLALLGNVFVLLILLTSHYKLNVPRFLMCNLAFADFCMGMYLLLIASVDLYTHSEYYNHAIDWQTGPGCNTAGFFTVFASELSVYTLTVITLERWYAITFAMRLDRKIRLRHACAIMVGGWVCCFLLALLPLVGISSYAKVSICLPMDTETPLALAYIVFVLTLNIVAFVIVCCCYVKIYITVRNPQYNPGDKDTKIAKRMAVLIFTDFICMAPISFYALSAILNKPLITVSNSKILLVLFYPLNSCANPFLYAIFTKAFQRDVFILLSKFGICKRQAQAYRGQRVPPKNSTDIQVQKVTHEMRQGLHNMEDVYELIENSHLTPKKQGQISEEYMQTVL
Chain of Nuclear receptor subfamily 1 group I member 3 (Homo sapiens) (Q14994 whole entry, looked up): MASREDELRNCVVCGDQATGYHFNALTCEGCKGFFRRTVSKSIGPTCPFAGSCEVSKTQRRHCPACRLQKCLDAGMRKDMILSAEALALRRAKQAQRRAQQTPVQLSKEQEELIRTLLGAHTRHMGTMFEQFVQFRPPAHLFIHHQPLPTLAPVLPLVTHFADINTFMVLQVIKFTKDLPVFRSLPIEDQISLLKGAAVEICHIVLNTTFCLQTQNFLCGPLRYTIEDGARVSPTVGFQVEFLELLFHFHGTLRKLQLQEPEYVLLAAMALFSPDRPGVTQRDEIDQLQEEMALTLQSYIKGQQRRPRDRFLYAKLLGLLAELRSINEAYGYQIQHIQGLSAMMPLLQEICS

As for `Cc1ccnc2c1NC(=O)c1cccnc1N2C1CC1`, the Potency result in experiment [1], in experiment [2], in experiment [3], in experiment [4], in experiment [5] and in experiment [6] was “inactive” each time. Further, the Potency result in experiment [7], in experiment [8], in experiment [9], in [10], in [11] and in experiment [12] was “inactive” in each case.
As to `CC(C)(C)NC(=O)[C@@H]1CN(Cc2cccnc2)CCN1C[C@@H](O)C[C@@H](Cc1ccccc1)C(=O)N[C@H]1c2ccccc2C[C@H]1O`, the Potency result in experiment [1], in experiment [3], in experiment [13], in experiment [5], in [6] and in experiment [8] was “inactive” each time. Also, the Potency result in experiment [14], in experiment [9], in [10], in experiment [11] and in experiment [12] was “inactive” throughout.
In the case of `CNCCC(Oc1ccc(C(F)(F)F)cc1)c1ccccc1` (stereo not given), the Potency in experiment [2] was 29.8 µM (active); in [3], 67.7 µM (active) and 29.8 µM (active); in experiment [7], 112 µM (active) and 49.2 µM (active). Also, the Potency result in [4] and in experiment [9] was “inactive” throughout.
Regarding `CCCCCC(=O)O[C@]1(C(C)=O)CC[C@H]2[C@@H]3CCC4=CC(=O)CC[C@]4(C)[C@H]3CC[C@@]21C`, the Potency in experiment [15] is 48.2 µM (active); in experiment [3] it was 54.1 µM (active); in experiment [13] it was 38.6 µM (active); in [7], 31.6 µM (active); in [18], 24.2 µM (active) and 7.5 µM (active); in [14] it was 24.4 µM (active). Also, the Potency result in experiment [2], in experiment [16], in experiment [17], in experiment [5], in experiment [8] and in [9] was “inactive” throughout. In addition, the Potency entry in experiment [10] and in experiment [11] was “inactive” in each case. The activity change, positive = activation in experiment [19] (at 42.5 µM (top of the series)) was -35.8% (inactive); in experiment [19] (at 92.4 µM (top of the series)) it was -61% (inactive).
With `CCN(CC)C(=O)Nc1ccc(OCC(O)CNC(C)(C)C)c(C(C)=O)c1` (stereo not given), the Potency result in experiment [1], in experiment [2], in experiment [3], in experiment [16], in [4] and in [13] was “inactive” in each case. The Potency result in experiment [5], in experiment [6], in [7], in experiment [18], in [8] and in experiment [14] was “inactive” throughout. In addition, the Potency result in experiment [9], in experiment [10], in experiment [11] and in [12] was “inactive” each time. In experiment [19] (at 42.5 µM (top of the series)), the activity change, positive = activation is -6.6% (inactive).
For the compound `c1ccc2c(c1)CCCC2C1=NCCN1` (stereo not given), the Potency entry in experiment [1], in experiment [3], in [4], in experiment [13], in [5] and in [7] was “inactive” throughout. In addition, the Potency entry in [8], in experiment [9], in [10], in experiment [11] and in experiment [12] was “inactive” throughout.
As for `Cc1ccc(-c2cc(C(F)(F)F)nn2-c2ccc(S(N)(=O)=O)cc2)cc1`, the Potency in experiment [3] is 54.3 µM (active) and 54.5 µM (active) and inactive; in experiment [16] it was 60.9 µM (active) and inactive; in [4] it was 48.4 µM (active) and 34.4 µM (active) and inactive; in [13], 48.8 µM (active) and 54.9 µM (active) and inactive; in experiment [18] it was 27.2 µM (active) and 61.1 µM (active); in [8] it was 48.8 µM (active) and 49 µM (active). For the same compound, the Potency is 49 µM (active) and inactive in experiment [10]; 54.7 µM (active) and 54.9 µM (active) and inactive in [11]; 38.7 µM (active) and 27.5 µM (active) and inactive in experiment [12]. Also, the Potency entry in experiment [17], in experiment [5] and in experiment [9] was “inactive” in each case. The activity change, positive = activation in experiment [19] (at 42.5 µM (top of the series)) was -20.4% (inactive); in [19] (at 92.4 µM (top of the series)), -66.1% (inactive) and -48.6% (inactive).
With `Cc1cc(Cc2cc(C)cc(C(C)(C)C)c2O)c(O)c(C(C)(C)C)c1`, the Potency in [1] is 61.4 µM (active); in experiment [2] it was 19.4 µM (active) and 43.3 µM (active); in experiment [3], 48.8 µM (active) and 43.3 µM (active); in [16], 48.8 µM (active) and 30.6 µM (active); in experiment [4], 43.5 µM (active) and inactive; in experiment [5], 56.9 µM (active) and 45 µM (active). In addition, the Potency in experiment [18] was 27.4 µM (active) and 30.6 µM (active); in experiment [8], 49.2 µM (active) and 43.6 µM (active); in experiment [10] it was 55.2 µM (active) and 49 µM (active); in experiment [11], 43.9 µM (active) and 43.6 µM (active); in experiment [12], 15.6 µM (active) and 17.4 µM (active). Moreover, the Potency result in [17] and in [9] was “inactive” each time. Also, in [19] (at 92.4 µM (top of the series)), the activity change, positive = activation was -73.5% (inactive) and -62.7% (inactive).
